# Measured values taken from PubChem BioAssay (NCATS).
# Several values for one entry are separate records, joined by “and”; a condition that tells them apart may be missing. Identical values can stand only once. Inconclusive results are not listed. Activity calls are given as the source filed them. Calls follow the shape of the dose curve; as a rule, active = well fitted curve in the direction sought with a large enough effect; inconclusive = small, poorly fitted or top-dose-only effect, or another doubt; inactive = no such curve, though single readings can be large or run the other way.
# Test: qHTS Assay for Identifying Gametocytocidal Compounds (AID 743244);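 as to max response: actives lower the fluorescent signal which means gametocytes are killed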
# Conditions: P. falciparum 3D7 stage III-V gametocytes, alamarBlue, 72 h; max response: stronger effect = lower value
# Source text: Malaria cases and deaths have dropped 50% in 29 countries since 2000 due to the combined effects of long-lasting insecticidal bednets, indoor residual spraying, and artemisinin-based combination therapies (ACTs). This success has raised hopes for malaria eradication and consequently stimulated interest in developing new reagents that block gametocyte transmission such as novel and safe gametocytocidal drugs. However, previous drug development efforts have focused primarily on the asexual parasites that cause symptoms, but not malaria transmission. Consequently, patients can remain infectious for weeks after the clearance of asexual parasites and clinical symptoms. To be transmitted from person to person via a mosquito, the parasites must switch from asexual to sexual development and produce male and female gametocytes. Malaria gametocytes consist of five stages (I, II, III, IV and V). The late stage gametocytes (III, IV and V) are difficult to be cultured in vitro and the long lifespan of mature gametocytes allows them being transmitted from host to mosquitoes unless they are completely eliminated by gametocytocidal agents. To identify gametocytocidal compounds which are capable of killing late stage P. falciparum gametocytes, a high throughput gametocyte viability assay was employed. This assay uses oxidoreduction indicator, alamarBlue, as a general measure of metabolic activity of gametocytes. Within live cells, the nonfluorescent resazurin is reduced to resorufin, a bright red fluorescence dye. Fluorescence decreases upon treatment of gametocytocidal compounds. P. falciparum gametocyte (3D7 strain) was used in this study.
# The 1536-well gametocycidal viability assay was based on the previous method of Tanaka et al. Stage III-V gametocytes were tested against three compound libraries, including 4265 compounds from NCGC pharmaceutical collection, 400 from Malaria Box library, and 550 from an internal collection of kinase inhibitors. Briefly, 2.5 ul/well incomplete medium was dispensed into each well of 1,536-well plates using the Multidrop Combi followed by 23 nl compound transferring using the NX-TR Pintool (WAKO Scientific Solutions, San Diego, CA). Then, 2.5 ul/well of gametocytes was dispensed with a seeding density of 20,000 cells/well using the Multidrop Combi. The assay plates were incubated for 72 h at 37C with 5% CO2. After addition of 5 ul/well of 2X AlamarBlue dye (Life Technologies, cat. no. DAL1100), the plates were incubated for 24 h at 37C with 5% CO2 and then were read in a fluorescence detection mode (Ex = 525 nm, Em = 598 nm) on a ViewLux plate reader (PerkinElmer).
# % is scaled to controls: 0 for no effect and ±100 for the full control effect; potency is read from the fitted curve at half-maximal effect.
SMILES,max response,Potency
CC(C)=CCOc1ccc(/C=C/C(=O)c2ccc(OCC=C(C)C)cc2OCC(=O)O)cc1,2.6% (inactive),
COc1ccc(-c2cc(C(F)F)nn2-c2ccc(S(N)(=O)=O)cc2)cc1F,25.1% (inactive),
CCC1Nc2cc(Cl)c(S(N)(=O)=O)cc2S(=O)(=O)N1 (stereo not given),7.47% (inactive),
O=C1OC2(c3ccccc31)c1cc(Br)c(O)c(Br)c1Oc1c2cc(Br)c(O)c1Br,-3.43% (inactive),
C[C@H]1O[C@@H](O[C@H]2CC[C@@]3(C)[C@H](CC[C@@H]4[C@@H]3C[C@@H](O)[C@]3(C)[C@@H](C5=CC(=O)OC5)CC[C@]43O)C2)C[C@H](O)[C@@H]1O[C@H]1C[C@H](O)[C@H](O[C@H]2C[C@H](O)[C@H](O[C@@H]3O[C@H](CO)[C@@H](O)[C@H](O)[C@H]3O)[C@@H](C)O2)[C@@H](C)O1,-0.158% (inactive),
NCc1ccccc1Sc1ccccc1CO,-6.07% (inactive),
Cc1cccc(C)c1NC(=O)CN1CCCCCC1,3.55% (inactive),
CCN1CCN(C(=O)N[C@@H](C(=O)N[C@@H]2C(=O)N3C(C(=O)O)=C(CSc4nnnn4C)CS[C@H]23)c2ccc(O)cc2)C(=O)C1=O,14.5% (inactive),
CCCCN=C(N)N=C(N)N,0.948% (inactive),
NC(=S)N/N=C/c1cccnc1,-11.6% (inactive),
CCCCCCCCCCC[C@@H](C[C@@H]1OC(=O)[C@H]1CCCCCC)OC(=O)[C@H](CC(C)C)NC=O,-7.75% (inactive),
CC(=O)O[C@H]1C[C@@H]2CC[C@@H]3[C@H](CC[C@@]4(C)[C@H]3C[C@H]([N+]3(C)CCCCC3)[C@@H]4OC(C)=O)[C@@]2(C)C[C@@H]1N1CCCCC1,-2.39% (inactive),
CC1=C(C(=O)O)N2C(=O)[C@@H](NC(=O)[C@H](N)c3ccccc3)[C@H]2SC1,2.91% (inactive),
CCNC(=O)/C=C/c1cccc(Br)c1,3.79% (inactive),
COc1cc(C(=O)N2CCCCCCC2)cc(OC)c1OC,12.8% (inactive),
O=c1[nH]c(=O)n([C@H]2C[C@H](O)[C@@H](CO)O2)cc1F,4.58% (inactive),
CC(C)(C)NCC(O)COc1cccc2c1C[C@H](O)[C@H](O)C2 (stereo not given in full),-0.0039% (inactive),
Cc1cccc(C)c1NC(=O)CN1CCCC1,20.5% (inactive),
CCCCCCCCNC(C)C(O)c1ccc(SC(C)C)cc1 (stereo not given),,2.51 µM (active)
Cc1c[nH]c2ccccc12,0.215% (inactive),

SMILES,max response,Potency
C#C[C@]1(O)CC[C@H]2[C@@H]3CCC4=CC(=O)CC[C@@H]4[C@H]3CC[C@@]21CC,6.28% (inactive),
NCCNC(=O)c1ccc(Cl)cn1,-2.71% (inactive),
C#C[C@]1(OC(C)=O)CC[C@H]2[C@@H]3CCC4=C/C(=N/O)CC[C@@H]4[C@H]3CC[C@@]21CC,-2.23% (inactive),
O=C1[C@H](CC[C@H](O)c2ccc(F)cc2)[C@@H](c2ccc(O)cc2)N1c1ccc(F)cc1,4.75% (inactive),
CCN(CC)CCOc1ccc2c(c1)C(=O)c1cc(OCCN(CC)CC)ccc1-2,,12.6 µM (active)
CC(O)Cn1cnc2c1c(=O)n(C)c(=O)n2C (stereo not given),5.34% (inactive),
CN(C)CCN1C(=O)c2ccccc2N(C)c2ccccc21,-0.0527% (inactive),
c1ccc(CC2=NCCN2)cc1,-3.06% (inactive),
CCC(CC)(CC(=O)Nc1cccc(/C=C/c2nc(C3CCC3)cs2)c1)C(=O)O,48.4% (inactive),
CN1CCN(c2cc3c(cc2F)c(=O)c(C(=O)O)cn3-c2ccc(F)cc2)CC1,-4.31% (inactive),
CCO[C@@H]1O[C@H](C(COCc2ccccc2)OCc2ccccc2)[C@H](OCc2ccccc2)[C@H]1O (stereo not given in full),-9.56% (inactive),
Cc1cc(NS(=O)(=O)c2ccc(N)cc2)nc(C)n1,18.7% (inactive),
CC(C)Nc1cccnc1N1CCN(C(=O)c2cc3cc(NS(C)(=O)=O)ccc3[nH]2)CC1,-8.7% (inactive),
CCCCCCCCCCCCCCCC(=O)O,2.07% (inactive),
O=C(Nc1ncc([N+](=O)[O-])s1)c1cccs1,35.1% (inactive),
O=C(O)P(=O)(O)O,10.4% (inactive),
CC(=O)NCCCCCC(=O)O,-5.55% (inactive),
CC(=O)Nc1ccc(OC(=O)c2ccccc2OC(C)=O)cc1,12.6% (inactive),
OC1C(O)C(O)C(O)C(O)C1O (stereo not given),0.49% (inactive),
CN(Cc1ccc(C(C)(C)C)cc1)Cc1cccc2ccccc12,18.1% (inactive) and -10.3% (inactive),
